# Reference: publication PMC5540273 (PLoS ONE, 2017)
# Assays:
# PIK4CB = system: T1, PIK4CB
# T1 construct: gene PI4KB
# PIP5K2C = system: T2, PIP5K2C
# T2 construct: gene PIP4K2C
# 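Note: kd values determined as follow-up on hits from a single-replicate KINOMEscan panel screen.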
smiles,measurement,setting,value
COc1ccc(-c2cc3c(C)nc(N)nc3n([C@H]3CC[C@H](OCCO)CC3)c2=O)cn1,Kd,PIK4CB,46 nM
Cc1cccc(-c2nc(Nc3ccc4c(cnn4C)c3)c3ccccc3n2)n1 [GW876731],Kd,PIKFYVE,380 nM
COc1ccc(-c2cc3c(C)nc(N)nc3n([C@H]3CC[C@H](O)CC3)c2=O)cn1,Kd,PIK3CG,0.32 nM
same,Kd,PIK4CB,25 nM
COc1cc2ncn(-c3cc(OCc4ccc(S(C)(=O)=O)cc4)c(C(N)=O)s3)c2cc1OC [GW869979],Kd,PLK1,14 nM
same,Kd,PLK2,5.9 nM
same,Kd,PLK3,100 nM
FC(F)(F)c1ccc(-c2ncn(CCCN3CCOCC3)c2-c2ccncc2)cc1 [SB-217780],Kd,PRKCD,> 10000 nM
COc1cc(Nc2nccc(N3CCC(NC(=O)C4COc5ccccc5O4)C3)n2)cc(OC)c1OC (centres unmarked) [GSK1379761],Kd,PIP5K2C,670 nM
COc1cc2ncn(-c3cc(OCc4ccncc4Br)c(C(N)=O)s3)c2cc1OC [GW854278],Kd,PIP5K1C,610 nM
same,Kd,PIP5K2C,330 nM
same,Kd,PLK1,1.1 nM
same,Kd,PLK2,1.4 nM
same,Kd,PLK3,9.4 nM
C[C@@H]1CC[C@H](C(=O)NC2CCCCC2)CN1c1cc(-c2ccc3c(N)n[nH]c3c2)nc(N)n1 [GSK2291363],Kd,PIP5K1A,440 nM
CCS(=O)c1ccc(-c2coc3ccc(-c4nnc(C)o4)cc23)cc1 (centres unmarked),Kd,PIP5K2C,85 nM
COc1cc2ncn(-c3cc(OCCCc4ccccc4)c(C(N)=O)s3)c2cc1OC [GSK205189],Kd,PLK2,34 nM
same,Kd,PLK3,120 nM
COc1cc2ncn(-c3cc(OCc4ccncc4)c(C(N)=O)s3)c2cc1OC [GSK336313],Kd,PLK1,110 nM
same,Kd,PLK2,41 nM
Cc1ccccc1COc1cc(-n2cnc3cc(Cl)ccc32)sc1C(N)=O [GW813349],Kd,PLK1,19 nM
same,Kd,PLK2,68 nM
same,Kd,PLK3,99 nM
